Several values for one entry are separate records, joined by “and”; a condition that tells them apart may be missing. Equal entries are not always repeated. The whole screen tested about 3,300 compounds, of which about 280 (8.5%) were called active. Shown is part of a subset that was picked to be rich in actives. A number with no mark means an inactive call.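 Rule for the calls: active = mean growth inhibition over the two runs of 50% or more; inactive = mean growth inhibition under 50%.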
Assay: A549 NSCLC cell proliferation inhibitors – ATP luminescence, human non-small cell lung line, primary screen (AID 371);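 note: compound exposure lasted 72 h before the ATP read; 0% = untreated cell signal and 100% = no luminescence left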
Conditions: at 10 µM, hits give high values

| SMILES | growth inhibition |
| --- | --- |
| CN(CCCCCNC(=O)/C=N/O)Cc1ccccc1 | -0.65% |
| CCOC(=O)c1ccc(N2CC(O)=C(c3nc4ccccc4c(=O)[nH]3)C2=N)cc1 | 2.08% |
| Cc1cc(C)cc(-n2c3nc4ccccc4nc3c3c(=O)n(Cc4ccco4)cnc32)c1 | 72.2% (active) |
| O=c1[nH]cnc2c1cnn2Cc1ccccc1 | -3.92% |
| COc1cccc(/C(O)=C2\C(=O)C(=O)N(c3ccccn3)C2c2ccccc2OC)c1 (centres undefined) | 6.79% |
| O=C(O)c1cnn2c(C(F)(F)F)cc(-c3ccco3)nc12 | -1.5% |
| CN(C=C1C(=O)CC(C)(C)CC1=O)CCN1CCNCC1 | 3.03% |
| COC(=O)CSc1nc(N)nc(C)c1Br | 0.51% |
| N#Cc1c(SCC(N)=O)nsc1SCc1ccc(Cl)cc1 | 23.5% |
| CCOc1ccc(NC(=O)c2nn(C)cc2Br)cc1 | 20.1% |
| CC(C(=O)N(C)C)N(C#N)c1nc(N(C)C)nc(N(C)C)n1 (centres undefined) | 3.51% |
| C=CCn1c(SCC(=O)OC)nc2sc3c(c2c1=O)CCN(C)C3 | 0.89% |
| COc1ccccc1N(Cc1cc2cccc(C)c2[nH]c1=O)C(=O)C(C)C | 12.1% |
| c1ccc(-c2nnc(OCCN3CCOCC3)c3ccccc23)cc1 | -0.08% |
| N#Cc1nc(-c2cccs2)oc1NCc1ccccc1Cl | 16.3% |
| COc1ccc(C2C(C#N)=C(C)NC3=C2C(=O)c2ccccc23)cc1 (centres undefined) | 19.6% |
| CN1CCN(C(=O)CSc2nc(-c3cccs3)ccc2C#N)CC1 | 3.23% |
| COc1ccccc1-c1nn2c(-c3ccco3)nnc2s1 | 21.8% |
| Cc1ccc2[nH]c3c(c2c1)CN(C(=O)CN1CCCc2ccccc21)CC3 | 69% (active) |
| CCCCOc1cc(C(=O)NCCN(CC)CC)c2ccccc2n1 | 81.4% (active) and 70.4% (active) |
| Nc1nnc(-c2cccc(Cl)c2Cl)c(N)n1 | 14.4% |
| CCCc1cc(NCCN2CCOCC2)n2c(nc3ccccc32)c1C#N | 6.32% |
| Cn1ccnc1SCCC#N | -0.21% |
| CC1(C)Cc2c(c(N3CCOCC3)nc3snc(Br)c23)CO1 | 16% |

From PubChem BioAssay AID371 (SRMLSC, 2006)
